HT1080 IDH1KD tx: HT-1080 IDH1 knockdown cell toxicity (counter line); AID 686971; hit rate 2% among 360,000; Potency, µM (titrated, usually from 46.1 µM), without a hit: at the top dose activity, negative = toxicity, most hits filed as cytotoxic; HT-1080 IDH1 knockdown viability, ATP luminescence, 48 h;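 also: potency is read from the fitted curve at half-maximal effect; 0% = DMSO wells and -100% = cell-free medium wells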
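Assay cells: HT-1080 with IDH1 knockdown, 750 per well, RPMI/5% FBS. Exposure: 48 h at 37 °C following 2 h pre-incubation. Read: CellTiter-Glo luminescence; fitted concentration-response, curve class assigned.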
HT1080NT lethal: kills 2HG-producing HT-1080-NT fibrosarcoma cells | hit rate 1.6% among 360,000 | AID 686970 | HT-1080-NT fibrosarcoma viability, CellTiter-Glo ATP luminescence, 48 h | Potency, µM (titrated, usually from 46.1 µM), for the others: top-dose activity, negative = less viability, hits mostly cytotoxic;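 also: NT is the 2HG producing partner of a matched IDH1 knockdown line; potency is read from the fitted curve at half-maximal effect; 0% = DMSO-treated cells and -100% = media-only wells without cells; nearly all actives have a fitted effect of over 55% in size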
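Fibrosarcoma NT cells, 750 per well in 5% FBS RPMI, were exposed to compound for 48 hours. Viability: CellTiter-Glo luminescence.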
TDP1 cell CPT: growth inhibition of DT40 Tdp1-/-;hTDP1 cells with camptothecin (screen for TDP1 inhibitors); hit rate 12% among 420,000; AID 686979; Potency, µM (highest dose often 46.2 µM), inactives show at the highest dose activity change, negative = growth inhibition, most hits filed as inhibitors; chicken DT40 Tdp1-/-;hTDP1 cells + 20 nM CPT, ATP luminescence, 48 h; also: potency is read from the fitted curve at half-maximal effect; nearly all actives have a fitted effect of over 55% in size
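Cell growth measured by CellTiter-Glo luminescence after a minimum 48 h, 37 C compound exposure with 20 nM CPT in Tdp1-knockout DT40 cells stably expressing hTDP1, seeded 400/well; qHTS titration format.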
TDP1 cell noCPT: qHTS for Inhibitors of human tyrosyl-DNA phosphodiesterase 1 (TDP1): qHTS in cells in absence of CPT | AID 686978, 2013 | hit rate 15% among 420,000 | Potency, µM (series often up to 46.2 µM), without a hit: at the top dose activity change, negative = growth inhibition, most hits filed as inhibitors | DT40 Tdp1-/- hTDP1 cells, no CPT, ATP luminescence, 48 h; also: potency is read from the fitted curve at half-maximal effect; nearly all actives have a fitted effect of over 55% in size
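Chicken DT40 Tdp1-/- cells complemented with human TDP1, screened without camptothecin (DMSO vehicle only), 400 cells/well. Compounds pin-transferred, cells incubated at 37 °C for at least 48 hr. Growth read as ATP-dependent luminescence (CellTiter-Glo, 30 min at RT).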
IL-1B inflam inh: blocks inflammasome-driven IL-1 beta release; THP-1 LPS/ATP IL-1B secretion, AlphaLISA, 16 h; active compounds read low; hit rate 4.7% among 360,000; AID 743279; activity change, % at 57.5 µM; in the data active = activity change below about -50%; inconclusive = mostly about -30% to -49%
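THP-1 cells pretreated 1 hr with compounds (up to 57.5 uM final), then stimulated with LPS (250 ng/mL final) plus ATP (1.25 mM final); secreted IL-1B measured by AlphaLISA after 16 hr, decreased signal indicating inhibition.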
The depositor's hits bear a star; ? = inconclusive; · = no result shown; ! = a repeat was not active; [ ] = remark or other dose. In the library only some 19% were active in any assay of this set; here they are far more common. Unless noted, calls follow the shape of the dose curve; as a rule, active = well fitted curve in the direction sought with a large enough effect; inconclusive = small, poorly fitted or top-dose-only effect, or another doubt; inactive = no such curve, though single readings can be large; an effect the other way counts as inactive or inconclusive. Unless noted, % is scaled to controls: 0 for no effect and ±100 for the full control effect.

SMILES | HT1080 IDH1KD tx | HT1080NT lethal | TDP1 cell CPT | TDP1 cell noCPT | IL-1B inflam inh
O=[N+]([O-])c1ccc(-c2ccc(/C=N/c3c(-c4ccco4)nc4ccccn34)o2)cc1 | ? | ? | 20.6µM* | 7.31µM* | 12.7
Cc1ccc(C(=O)CSc2nc3ccccc3c(=O)[nH]2)cc1C | -27.5% | 2.0% | ? | ? | 21.7
Cc1ccc(C(=O)Nc2ccc3ncccc3c2)cc1 | -0.6% | -1.8% | -29.5% | ? | ?
CC(=O)c1cc(CC=C(C)C)c(O)c(CC=C(C)C)c1O | -25.7% | -17.5% | ? | ? | -14.1
CCC(=O)N1CCc2cc(S(=O)(=O)NC(Cc3ccccc3)C(=O)NCc3ccc(F)cc3)ccc21 (centres undefined) | · | · | -29.3% | -29.9% | ·
COc1cc(/C=c2\[nH]c(=O)/c(=C/c3cc(OC)c(OC)c(OC)c3)[nH]c2=O)cc(OC)c1OC | · | · | -4.0% | ? | ·
Cc1ncc2c(c1CNC(=O)c1cncs1)CCN(C(=O)c1cc(F)c(F)cc1F)C2 | · | · | 2.7%[9.04 µM] | -21.9% | ·
Cc1ccc(CN(Cc2ccco2)C(=O)c2cccc(C)c2)cc1 | · | · | 14.6µM* | 16.4µM* | ·
NC(N)=N/N=C/c1ccc(OCc2ccccc2)c(OCc2ccccc2)c1 | 18.4µM* | 23.1µM* | ? | 18.4µM* | -96.2*
CC(C)(C)c1ccc(C(=O)N2CCC(NC(=O)c3ccccc3)CC2)cc1 | -1.9% | -14.7% | 14.6µM* | ? | 6.9
O=S(=O)(c1ccccc1Cl)N1CCN(c2nc(-c3cccs3)nc3ccccc23)CC1 | 7.7% | 28.9% | 7.94µM* | 10µM* | ·
Cc1[nH]n(-c2cccc([N+](=O)[O-])c2)c(=O)c1-c1ccccc1 | 3.9% | -4.2% | -24.1% | ? | 12.3
CC(C)N(C(=O)c1ccccc1-c1ccccc1)C(C)C | -20.2% | -1.1% | ? | 18.4µM* | -14.4
CS(=O)(=O)N(CC(=O)NCc1ccco1)Cc1ccc(Cl)cc1 | 13.1% | 9.9% | 8.1% | 0.5% | -0.5
CC1(C(=O)NCCC(F)(F)F)Cc2c(-c3cccc(C(F)(F)F)c3)ccnc2O1 (centres undefined) | 5.8µM* | 20.6µM* | 4.61µM* | 3.26µM* | 0.0
Cc1ccc(/C=C/C(=O)c2c(C)nc3ccccn23)cc1 | -20.7% | ? | 16.4µM* | 16.4µM* | -95.0*
CC(C)c1ccc(NC(=O)C2(C)Cc3c(-c4cccc(C(N)=O)c4)ccnc3O2)cc1 (centres undefined) | ? | ? | ? | ? | -69.1*
COc1cccc(/C=C/C(=O)Nc2ccc3c(c2)OCCO3)c1OC | -12.9% | -11.9% | 18.4µM* | ? | -77.7*
CCCC(C)NC(=O)c1ccc(OCc2ccc(Cl)cc2)c(OC)c1 (centres undefined) | -24.3% | -1.3% | ? | 8.2µM* | -9.4
COc1ccc(C(=O)CC(Nc2ccc([N+](=O)[O-])cc2)c2ccc(Cl)cc2)cc1 (centres undefined) | 10µM* | ? | ? | 18.4µM* | -52.7*
CN(C)c1ccc(C#Cc2ccc3cc(CCCO)oc(=O)c3c2)cc1 | -0.8% | 1.0% | ? | -26.9% | 41.8
COc1ccc(OCC(=O)O/N=C(\N)Cc2ccc(Cl)cc2)cc1 | 1.9% | -0.2% | -15.4% | -4.8% | -0.2
O=C(CCNC(=O)c1ccco1)Nc1ccc(F)c(Cl)c1 | 1.3% | -1.1% | -4.9% | -14.7% | -15.0
CC(C)(C)c1ccc(NC(=O)c2ccsc2)cc1 | ? | -26.5% | ? | 23.1µM* | ?
